Most compounds without a hit are left out; they make up all but 3.3% or so of the library.
Gli-Sufu antag: blocks Gli-Sufu signaling in a luciferase reporter; Sufu-KO-LIGHT fibroblasts, Gli luciferase reporter luminescence; inhibition, % at 5 µM; actives 0.74% (n = 340,000); AID 588413;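 active means inhibition above about 55%, limit read from the data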
esBAF inh: inhibitors of esBAF chromatin remodeling in mouse ES cells; Bmi1-luciferase knock-in reporter, 24 h; 100% = twice the neutral-well signal; reporter increase, % at 12.5 µM; actives 2% (n = 350,000); in the data active means activation above about 40%; inconclusive means no clear call, values can overlap the other calls;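 further: a rise in the Bmi1 reporter signal indicates esBAF inhibition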
697 NFkB inh: lowers PMA/ionomycin-induced NF-kB signal in 697 B cells; inhibition, % at 4 µM; AID 435022; 697 B-cell NF-kB luciferase reporter, 16 h; actives 0.33% (n = 330,000); in the data active means inhibition above about 35%
SMARCA2 act: activators of SMARCA2 function | actives 1% (n = 370,000) | activation, % at 9.1 µM | AID 652017 | MG213 cells, MMTV-luciferase reporter, dexamethasone, overnight; in the data active means activation above about 7.8%
Jurkat NFkB inh: lowers PMA/ionomycin-induced NF-kB signal in Jurkat cells; AID 435003; actives 0.53% (n = 330,000); PMA/ionomycin-induced NF-kB luciferase reporter, luminescence; inhibition, % at 4 µM; in the data active means inhibition above about 50%
Large screens that a line does not name were inactive.

CC(C)NC(=O)N[C@H]1CC[C@@H](CC(=O)NCCCN(C)C)O[C@H]1CO	none (no result: Gli-Sufu antag, 697 NFkB inh, SMARCA2 act, Jurkat NFkB inh)
COc1cc(Cl)ccc1OCc1cc(C(=O)N2CCCC(OC)C2)no1 (stereo not drawn)	esBAF inh 75
CCN(c1ccccc1)S(=O)(=O)c1ccc(NC(=O)c2nc(S(C)(=O)=O)ncc2Cl)cc1	none (no result: SMARCA2 act)
CN(C)C(CNC(=O)c1cc2ccccc2oc1=O)c1ccccc1 (stereo not drawn)	esBAF inh 51.4
C[C@@H]1CN([C@H](C)CO)C(=O)c2cc(-c3ccccc3F)cnc2O[C@H]1CN(C)Cc1cccc(F)c1	none (no result: Gli-Sufu antag, 697 NFkB inh, SMARCA2 act, Jurkat NFkB inh)
CC(=O)c1c(C)[nH]c(C(=O)OCC(=O)c2ccc(C)s2)c1C	esBAF inh 56.2
CCCCC(=O)Nc1ccc(C(=O)c2ccccc2)cc1	esBAF inh 49
COc1cc(Cl)ccc1OCc1cc(C(=O)N2CCCCCC2)no1	esBAF inh 45
OC1CCN(c2c3c(nc4cc(-c5ccc(F)cc5)nn24)CCC3)CC1	none
O=C(Nc1nc2ccc(Cl)cc2s1)c1ccc(Br)o1	esBAF inh 61.8
C/C(=N\O)C(C)(C)Nc1cccc(F)c1	none
COc1cccc(CNC(=O)CCC2CCCN(C(=O)c3cc4ccccc4o3)C2)c1 (stereo not drawn)	esBAF inh 62
Nc1cccc(C(=O)Nc2cccc3ncccc23)c1	none
O=C(NC1CC1)c1sc2cc(Cl)ccc2c1Cl	esBAF inh 44
Cc1ccc(C(=O)c2c(C)oc3c2C(=O)C(=O)c2ccccc2-3)cc1	none (no result: esBAF inh, SMARCA2 act)
COc1ccc(Cn2c(-c3ccco3)nc3oc4cc(OC)ccc4c(=O)c3c2=O)cc1	esBAF inh inconclusive
O=C(Nc1ccncc1)c1ccc2ncsc2c1	esBAF inh 71
C[C@@H]1CN([C@@H](C)CO)C(=O)Cc2cc(NC(=O)C3CC3)ccc2O[C@@H]1CN(C)C(=O)Nc1cccc2ccccc12	none (no result: Gli-Sufu antag, 697 NFkB inh, SMARCA2 act, Jurkat NFkB inh)
O=C(NCCc1c[nH]c2ccccc12)C(=O)Nc1ccccc1	esBAF inh 57.6
Cc1cccc(C)c1NC(=O)CSc1nnc([C@@H]2CCCN2C(=O)OC(C)(C)C)o1	none
Cc1cc(C)c2cc(C(=O)Nc3ccccc3)[nH]c2c1	esBAF inh 59.6
CCCC(=O)Nc1ccc2c(c1)C(=O)N(C)[C@H]1CC[C@@H](CC(=O)Nc3ccccc3)O[C@@H]1CO2	none (no result: Gli-Sufu antag, 697 NFkB inh, SMARCA2 act, Jurkat NFkB inh)
C[C@@H]1CCCCO[C@H](CN(C)S(=O)(=O)c2ccc(Cl)cc2)[C@@H](C)CN([C@@H](C)CO)C(=O)c2cc(N(C)C)ccc2O1	none (no result: Gli-Sufu antag, 697 NFkB inh, SMARCA2 act, Jurkat NFkB inh)
Fc1ccc(OCc2nc(-c3ccc(Br)o3)no2)c(F)c1	none
CN1C(=O)c2cc(NC(=O)NC3CCCC3)ccc2OC[C@H]2O[C@H](CC(=O)NCC3CC3)CC[C@H]21	none (no result: Gli-Sufu antag, 697 NFkB inh, SMARCA2 act, Jurkat NFkB inh)
CNC[C@H]1Oc2ccc(NS(=O)(=O)c3ccc(C)cc3)cc2C(=O)N([C@@H](C)CO)C[C@@H]1C	none (no result: Gli-Sufu antag, 697 NFkB inh, SMARCA2 act, Jurkat NFkB inh)
CCC(=O)NC1=C(NC(C)c2ccccc2)C(=O)c2ccccc2C1=O (stereo not drawn)	none
Cc1ccc(-c2cc3ccccc3nc2N2CCCC2)cc1	none (no result: esBAF inh)
O=C(c1ccc(F)cc1)c1ccc(-c2ccc(F)cc2)nc1	esBAF inh 43.8
O=C(CSc1nnc(-c2ccco2)n1Cc1ccccc1)c1ccccc1	esBAF inh 44.5
CCOc1ccc(C2=CC(=O)C[C@H](c3ccc(OC)cc3)C2)cc1	esBAF inh 76
Cc1ccc(S(=O)(=O)Nc2ccc3c(c2)C(=O)N([C@H](C)CO)C[C@@H](C)[C@H](CN(C)Cc2ccc(Oc4ccccc4)cc2)O3)cc1	none (no result: Gli-Sufu antag, 697 NFkB inh, SMARCA2 act, Jurkat NFkB inh)
COc1ccc(/C=N/NC(=O)c2ccn[nH]2)cc1CSc1ccccn1	esBAF inh 45
COc1cc(C)ccc1OCc1cc(C(=O)NCCN2CCOCC2)no1	esBAF inh 63
CCOc1ccc(C(=O)Nc2cccc(-c3ccc(N4CCOCC4)nn3)c2)cc1OCC	esBAF inh 64.0
Cc1ccc(/C=C2\SC(=S)N(Cc3ccccc3)C2=O)o1	none
CCCCCN=C(C)c1c(O)c2ccccc2oc1=O	esBAF inh 58.2
Cc1noc(C)c1NC(=O)Nc1ccc2c(c1)C(=O)N([C@H](C)CO)C[C@H](C)[C@@H](CN(C)C)OCCCC[C@H](C)O2	none (no result: Gli-Sufu antag, 697 NFkB inh, SMARCA2 act, Jurkat NFkB inh)
CN1C(=O)c2cc(NC(=O)C3CC3)ccc2OC[C@H]2O[C@H](CC(=O)NC3CCC3)CC[C@H]21	none (no result: Gli-Sufu antag, 697 NFkB inh, SMARCA2 act, Jurkat NFkB inh)
COc1ccc(-c2noc(C3CCCN(C(=O)c4ccc(C)cc4)C3)n2)cc1 (stereo not drawn)	none (no result: esBAF inh)
Cc1ccc(NC(=S)Nc2cccc3cnccc23)cc1	esBAF inh 68.3
COc1ccc(CNC(=O)Nc2cc(C)cc(C)c2)cc1	none
COc1ccc(S(=O)(=O)N[C@@H]2CC[C@H](CC(=O)O)O[C@@H]2CO)cc1	none (no result: Gli-Sufu antag, 697 NFkB inh, SMARCA2 act, Jurkat NFkB inh)
